Sampled rows, rich in hits. Any-hit rate of the full collection: about 21%.
CHX counter: affects cycloheximide protein synthesis inhibition readout, counter-screen; cell reporter, cycloheximide protein synthesis inhibition counterscreen; max response, %; 300,000 compounds, 12% hits; AID 2314; in the data active means max response mostly above about 13%, no sharp cut-off; inactive means mostly below about 14%; further: read at 38.3 µM for the half of the compounds with a filed dose; 0% is about no effect
Shiga inhibitor: inhibitors of Shiga toxin in Vero cells; AID 2315; 290,000 compounds, 9.2% hits; Vero cells, Shiga toxin protein synthesis inhibition reporter; inhibition, % at 38.7 µM; in the data active means inhibition mostly above about 28%, no sharp cut-off; inactive means mostly below about 43%; further: 0% is about no effect
Pf growth 96h: P. falciparum growth inhibition at 96 hours. P. falciparum luciferase reporter growth, 96 h. Potency, µM (titrated, usually from 28.7 µM), without a hit: top-dose activity change, negative = inhibition, hits mostly inhibitors. 320,000 compounds, 6.9% hits; further: potency means the concentration at half of the fitted maximal effect; on the % scale 0 is the no-effect control and ±100 the full control effect
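Delayed-death screen, second-generation endpoint: infected erythrocytes, 2% hematocrit, 0.05% parasitemia final; 96 hours at 37 C, 5% CO2; luciferase detection reagent; luminescence decrease equals reduced growth.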
Pf growth 48h: P. falciparum growth inhibition at 48 hours (one generation) | 310,000 compounds, 5.9% hits | Potency, µM (highest dose often 28.7 µM), inactives show at the highest dose activity change, negative = inhibition, hits mostly inhibitors | AID 504832 | P. falciparum luciferase growth in erythrocytes, 48 h; further: potency means the concentration at half of the fitted maximal effect; on the % scale 0 is the no-effect control and ±100 the full control effect
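Compounds are pin-transferred into medium, infected erythrocytes (2% hematocrit, 0.1% parasitemia final) are added, and plates sit one parasite generation at 37 C in 5% CO2. Detection reagent is then added and luminescence measured.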
Active calls of the source: *; ? = inconclusive; . = not tested or not shown; + = active, no number; [ ] = dose if it differs, or a comment. Unless noted, the call rests on the fitted dose curve; in most records, active means well fitted inhibition curve with a large enough effect; inconclusive means small, poorly fitted or top-dose-only effect, or another doubt; inactive means no such curve, though single readings can be large or run the other way.

SMILES	CHX counter	Shiga inhibitor	Pf growth 96h	Pf growth 48h
CCn1nc(C)cc1C(=O)N1CCc2c([nH]c3ccccc23)C1c1cc(F)ccc1F (configuration not stated)	55.4*	82.0*	?	?
Fc1ccc(C(c2nnnn2C2CCCC2)N(Cc2ccco2)CC2CCCO2)cc1 (configuration not stated)	-1.8	25.1	.	?
Cc1ccc(-c2cnn3c(N4CCOCC4)cc(C)nc23)cc1	68.0*	107.8*	304.9%	116.5%
COC(=O)c1cn[nH]c1NC(=S)Nc1ccc(Cl)c(Cl)c1	71.0*	118.0*	-65.6%	.
Cc1ccc(OCc2cc(C(=O)NCC(C)c3ccccc3)no2)cc1C (configuration not stated)	12.8	1.7	-26.1%	18.1%
CC(C)=CCN1CCN(Cc2cnc(N3CCCC3)s2)CC1CCO (configuration not stated)	-2.2	-12.0	-2.0%	-1.1%
COc1ccccc1N1CCN(/N=C/c2cccc(OC)c2O)CC1	10.6	2.6	-18.2%	170.9%
Cc1ccc(NC(=O)c2cc3nc(C)cc(C)n3n2)cc1	46.8*	101.2*	263.9%	.
COc1ccc(Oc2ccc(C(F)(F)F)cc2NC(=O)c2ccc(OC)cc2)cc1	-2.2	-8.7	?	?
CN(CC(=O)Nc1ccc(F)cc1)C(=O)CN1C(=O)c2cccc([N+](=O)[O-])c2C1=O	.	.	?	-11.1%
COc1ccc(S(=O)(=O)N2CCN=C2SCc2cccc(F)c2)cc1	1.0	16.3	?	2.4%
C[C@@H](C(=O)N[C@@H](Cc1c[nH]c2ccccc12)C(=O)O)n1nnc2ccccc2c1=O	1.8	6.0	?	-5.1%
COc1ccccc1NC(=O)Nc1ccc(C(N)=O)cc1	12.8*	19.4	38.3%[1.15 µM]	0.8%[5.75 µM]
CCCCCC(=O)Nc1cccc(C2=NOC3(C2)C[C@H](C(N)=O)N(C(=O)c2ccccc2)C3)c1 (some centres not stated)	-3.3	-5.3	?	?
Cc1cc(C)cc(N2C(=O)NC(=O)/C(=C\C=C\c3ccco3)C2=O)c1	13.1	48.7*	30.7%	0.0%
O=C(O)c1cc(-c2ccccc2)n[nH]1	-2.1	4.3	18.5%	13.4%
CC(C)(C)OC(=O)CNC(=O)c1nc[nH]c1C(=O)N1CCN(C(=O)OC(C)(C)C)CC1	0.9	-2.4	137.3%	6.2%
Cn1c(C(=O)c2ccccc2)nc2ccccc21	26.1*	58.4*	31.4%	47.6%
Cc1ccc(S(=O)(=O)Nc2cccc(-c3ccc(N4CCCCCC4)nn3)c2)cc1	39.2*	89.5*	12.8%	16.8%
Cc1ccccc1OCc1nc(-c2ccc(NC(=O)c3ccco3)cc2)no1	34.9*	52.1*	?	?
Cc1nn(C)c(C(=O)N/N=C/c2ccc(C(F)(F)F)cc2)c1[N+](=O)[O-]	-7.0	-9.5	21.1%	-15.3%
c1ccc(OCCN2CCN(Cc3nc(-c4ccc5c(c4)OCO5)no3)CC2)cc1	7.2	3.0	14.7µM*	36.3%
CC(=O)c1ccc(N2CCN(S(=O)(=O)c3c(C)[nH]c(C)c3C(=O)N3CCCCC3)CC2)cc1	18.9*	16.6	14.1%	?
Cc1cc(C)cc(-n2c(C)cc(/C=N/NC(=O)c3cccc([N+](=O)[O-])c3C)c2C)c1	3.9	-14.5	11.7µM*	.
CCCCN1C(=O)Cc2c1nc(N)c1c(N)nc(N(CCC)CCC)c(C#N)c21	1.9	-8.7	4.15µM*	4.65µM*
SMILES	CHX counter	Shiga inhibitor	Pf growth 96h	Pf growth 48h
Cc1ccc(S(=O)(=O)Nc2ccc(N=Nc3ccc(O)cc3)cc2)cc1	7.8	21.4	6.1%	-17.8%
COC(=O)c1sccc1NC(=O)c1ccccc1[N+](=O)[O-]	0.9	-12.5	1.85µM*	1.3%
Cc1ccccc1N1C(=O)c2ccccc2C1Nc1cccnc1 (configuration not stated)	-6.2	-2.0	?	.
O=C(CSc1ccc2c(c1)OCCO2)N1CCN(c2ccccc2O)CC1	.	.	7.38µM*	?
O=C(Nc1ccc(Cl)c(Cl)c1)c1ccccc1	.	.	101.6%	109.6%
CCOc1ccc(NC(=O)N2CCC(C(N)=O)(N3CCCCC3)CC2)cc1	-2.1	-2.1	13.1µM*	2.2%
C=CCn1c(SCC(=O)Nc2ccc(NC(=O)c3ccco3)c(OC)c2)nnc1-c1ccncc1	-1.5	-11.4	?	13.1µM*
CN(C)CC1CCn2c(c(C3=C(c4cn(C)c5ccccc45)C(=O)NC3=O)c3ccccc32)C1 (configuration not stated)	-9.6	-11.6	.	.
COc1cccc(N2CCN(C(=O)c3ccc4nc(N5CCC(C)CC5)sc4c3)CC2)c1	64.4*	117.4*	0.8%	-16.5%
Nc1ccc2nc(-c3ccccc3)sc2c1	9.0	25.1	0.0%	134.9%
CCc1ccc(O)c(N=Cc2cccc(C)c2O)c1	26.7*	46.7	?	?
COc1cc(NC(=O)Cc2ccc(OC)c(S(=O)(=O)N3CCOCC3)c2)c(OC)cc1Cl	-0.6	13.7	14.7µM*	?
O=C(CN(Cc1ccccc1)C(=O)CCC(=O)Nc1nccs1)NCc1ccccc1	-6.0	-6.7	-4.5%	-2.3%
OCC1(Cc2ccccc2)CCN(Cc2cnc(-c3cccc4ccccc34)nc2)CC1	9.0	20.4	31.6%	?
COc1c(C)cccc1C(=O)Nc1ccc(CN2CCCCC2)cc1	37.0*	56.1	?	.
Cc1ccc(-c2cc3nc(C)cc(C)n3n2)cc1	38.3*	77.7*	56.6%	145.2%
O=C(Nc1ccc(NC(=O)c2ccco2)c(Cl)c1)c1ccccc1	47.2*	78.5*	50.4%	25.9%
O=C(NCCc1ccccc1)c1cccc(Br)n1	77.6*	+	.	.
O=C(CSc1ncc(-c2ccc(F)cc2)n1Cc1ccco1)Nc1ccc2c(c1)OCO2	39.5*	110.2*	.	?
C/C(=N\NC(=O)c1cccnc1)c1c(O)cc(C)oc1=O	21.0*	34.0*	12.9%	22.1%
CCn1cc2nc(SCC(=O)Nc3ccccc3F)n(Cc3ccccc3)c(=O)c2n1	-2.4	-4.3	1.7%	?
Cc1ccc(C(=O)N2CCOCC2)c(F)c1F	10.8	17.2	21.8%	36.9%
COC(CNC(=O)C(=O)Nc1cc2c3c(c1)CCN3C(=O)CC2)OC	12.1	1.2	25.3%	21.1%
COC(=O)C(Cc1c[nH]c2ccccc12)NC(=O)COc1ccc(Cl)cc1Cl (configuration not stated)	28.7*	37.3	.	.
CC(C)Sc1nnc(CNC(=O)C23CC4CC(CC(C4)C2)C3)n1C1CCCCC1	1.2	15.4	21.1%	-6.5%
SMILES	CHX counter	Shiga inhibitor	Pf growth 96h	Pf growth 48h
CSc1nc2ccc(NC(=O)c3ccc(=O)[nH]c3)cc2s1	8.6	-5.9	?	?
CSCCC(NC(=O)c1cc(C)oc1C)C(=O)O (configuration not stated)	-1.7	-19.7	.	2.3%
Cc1cccc(NC(=O)Nc2cc(C)on2)c1	39.3*	71.1*	-3.9%	51.6%
O=C(Cc1ccccc1)Nc1ccc(N2CCCC2)cc1	15.3	30.4	53.0%	.
CCN(CC)C(=O)C1CCCN(c2ncnc3c2cnn3-c2ccc(Cl)cc2)C1 (configuration not stated)	23.3*	61.5*	92.2%	33.0%
COc1cccc(CN2CC(C(=O)NC3CCC3)CCC2=O)c1 (configuration not stated)	2.5	-4.7	-43.9%	-10.9%
